{
  "source": "PubChem BioAssay (EPA / NIEHS)",
  "note": "Records with an inconclusive call do not appear. Activity calls are given as the source filed them. Rule for the calls: active = hit-call score of the fitted dose curve at least 0.9, where 1 is the maximum; inconclusive = response in the unintended direction; inactive = score below 0.9.",
  "data": [
    {"target": "Cellular tumor antigen p53 (Homo sapiens) (UniProt P04637)", "sequence (P04637 whole entry, looked up, the tested form may be a part)": "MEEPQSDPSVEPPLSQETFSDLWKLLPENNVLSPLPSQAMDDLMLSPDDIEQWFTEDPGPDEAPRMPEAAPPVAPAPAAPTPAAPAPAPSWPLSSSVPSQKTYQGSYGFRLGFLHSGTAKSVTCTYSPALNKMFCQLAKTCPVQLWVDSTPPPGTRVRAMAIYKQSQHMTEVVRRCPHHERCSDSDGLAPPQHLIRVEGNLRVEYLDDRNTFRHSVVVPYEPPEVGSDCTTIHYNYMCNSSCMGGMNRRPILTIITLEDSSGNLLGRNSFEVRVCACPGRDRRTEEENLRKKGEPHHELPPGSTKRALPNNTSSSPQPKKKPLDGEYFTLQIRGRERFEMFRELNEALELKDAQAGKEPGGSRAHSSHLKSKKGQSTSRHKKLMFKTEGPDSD", "experiment": "TOX21_p53_BLA_p4_ratio: Tox21 HCT-116 p53 Agonism Beta-lactamase Assay, Ratio, Phase 4 (AID 2283601)", "description": "TOX21_p53_BLA_p4 is a cell-based, single-readout assay that uses HCT116, a human intestinal cell line, […] in a 1536-well plate.TOX21_p53_BLA_p4_ratio is an assay readout measuring reporter gene via receptor activity and designed using inducible reporter (beta lactamase induction) detected with GAL4 b-lactamase reporter gene. The signal is derived from the ratio of cleaved (ch2) to uncleaved (ch1)reporter gene substrate used as the measure of target activity.Data from the assay component TOX21_p53_BLA_p4_ratio was analyzed into 1 assay endpoint. This assay endpoint, TOX21_p53_BLA_p4_ratio, was analyzed in the positive analysis fitting direction relative to DMSO as the negative control and baseline of activity. Using a type of inducible reporter, gain-of-signal activity can be used to understand changes in the reporter gene as they relate to the gene TP53. Furthermore, this assay endpoint can be referred to as a primary readout, because this assay has produced multiple assay endpoints where this ratio serves a reporter gene function to understand target activity. To generalize the intended target to other relatable targets, this assay endpoint is annotated to the DNA binding intended target family, where the subfamily is tumor suppressor.\nThawing Method: Place 14 mL of pre-warmed thaw medium into a 15 mL of conical tub. Remove the vial of cells to be thawed from liquid nitrogen and thaw rapidly by placing at 37C in a water bath with gentle agitation for 1-2 minutes. Decontaminate the vial by wiping with 70% ethanol before opening in a biological safety cabinet. Transfer the vial contents drop-wise into 14 mL of thaw medium in a sterile 15-mL conical tub. Centrifuge cells at 900 rpm for 4 minutes and resuspend in thaw medium. Transfer contents to the T75 tissue culture flask containing Thaw Medium and place flask in a humidified 37C/5% CO2 incubator. Switch to growth medium at first passage.Propagation Method: Aspirate medium, rinse once in DPBS, add 0.25% Trypsin/EDTA and swirl to coat the cell evenly. Add an equal volume of Growth Medium to inactivate Trypsin after 2-3 minutes incubation at 37C. Centrifuge cells at 900 rpm for 4 minutes and resuspend in growth medium. Cell should be passage or fed at least twice a week.Assay Protocol: Harvest cells from culture in growth medium and resuspend in assay medium. 2.2 Dispense 4000 cells/5 uL/well into 1536-well black/clear bottom plates using a Multidrop dispenser. After the cells were incubated at 37C for 5 hours, 23 nL of compounds dissolved in DMSO were transferred to the assay plate by a PinTool resulting in a 217-fold dilution. Incubate the plates for 16 hours at 37C, 5% CO2. Add 1 uL of 6X LiveBLAzer FRET B/G (CCF4-AM) Substrate Mixture to each well using a BioRAPTR dispenser and incubate the plates at room temperature for 2 hours. Measure fluorescence intensity at 460 and 530 nm emission and 405 nm excitation by an Envision detector. Data is expressed as the ratio of 460nm/530nm emissions. Add 4 uL of Cell-titer Glo to each well using BioRAPTR and incubate the plates at room temperature for 2 hours. Measure fluorescence intensity by a VewLux plate reader.", "values": [
      {"smiles": "COc1cc(OC)c(C(=O)CCCN2CCCC2)c(OC)c1", "outcome": "inactive"},
      {"smiles": "CCC(C)=NO", "outcome": "inactive"},
      {"smiles": "O=C(CCCN1CCC(C(=O)c2ccc(F)cc2)CC1)c1ccc(F)cc1", "outcome": "inactive"},
      {"smiles": "CC1=Nc2ccccc2C1(C)C", "outcome": "inactive"},
      {"smiles": "COc1cc(/C=C/C(=O)O[C@H]2CC[C@]34C[C@]35CC[C@]3(C)[C@@H]([C@H](C)CCC=C(C)C)CC[C@@]3(C)[C@@H]5CC[C@H]4C2(C)C)ccc1O", "AC50": "6.07 µM (active)"},
      {"smiles": "CC(C)(C)CC(C)(C)c1ccc(OCCO)cc1", "outcome": "inactive"},
      {"smiles": "O=C(O)CN(CCN(CC(=O)O)CC(=O)O)CC(=O)O", "outcome": "inactive"},
      {"smiles": "O=C(O)c1cc(-c2ccccc2)nc2ccccc12", "outcome": "inactive"},
      {"smiles": "Cc1cc(CC(=O)O)n(C)c1C(=O)c1ccc(Cl)cc1", "outcome": "inactive"},
      {"smiles": "NC(N)=NCC1COc2ccccc2O1", "note": "(stereo not given)", "outcome": "inactive"},
      {"smiles": "CO[C@H]1C[C@H](O[C@H]2[C@H](C)O[C@@H](O[C@@H]3/C(C)=C/C[C@@H]4C[C@@H](C[C@]5(C=C[C@H](C)[C@@H](C6CCCCC6)O5)O4)OC(=O)[C@@H]4C=C(C)[C@@H](O)[C@H]5OC/C(=C\\C=C\\[C@@H]3C)[C@]54O)C[C@@H]2OC)O[C@@H](C)[C@@H]1O", "outcome": "inactive"},
      {"smiles": "Nc1ccc2ccccc2c1S(=O)(=O)O", "outcome": "inactive"},
      {"smiles": "CC(C)=CCC/C(C)=C/CC/C(C)=C/CC/C=C(\\C)CC/C=C(\\C)CCC=C(C)C", "outcome": "inactive"},
      {"smiles": "CC1=CC(=C(c2ccc(N)cc2)c2ccc(N)cc2)C=CC1=N", "outcome": "inactive"},
      {"smiles": "CC[C@H]1OC(=O)[C@H](C)C(=O)[C@H](C)[C@@H](O[C@@H]2O[C@H](C)C[C@H](N(C)C)[C@H]2O)[C@](C)(OC)C[C@@H](C)C(=O)[C@H](C)[C@H]2N(CCCCn3cnc(-c4cccnc4)c3)C(=O)O[C@]12C", "outcome": "inactive"},
      {"smiles": "c1ccc(-c2ccc(C(c3ccccc3)n3ccnc3)cc2)cc1", "note": "(stereo not given)", "AC50": "34.1 µM (active)"},
      {"smiles": "OCCSc1ccccc1", "outcome": "inactive"},
      {"smiles": "Nc1c(CC(=O)O)cccc1C(=O)c1ccc(Br)cc1", "outcome": "inactive"},
      {"smiles": "C[C@H](O)[C@H](O)[C@H]1CNc2nc(N)[nH]c(=O)c2N1", "outcome": "inactive"},
      {"smiles": "Cc1c(N(C)CS(=O)(=O)O)c(=O)n(-c2ccccc2)n1C", "outcome": "inactive"},
      {"smiles": "Cc1cccc2sc(N)nc12", "outcome": "inactive"},
      {"smiles": "Cc1c(C(=O)NCCO)[n+](=O)c2ccccc2n1[O-]", "outcome": "inactive"},
      {"smiles": "COC(=O)C1=C(C)NC(C)=C(C(=O)OCC(C)=O)C1c1ccccc1[N+](=O)[O-]", "note": "(stereo not given)", "outcome": "inactive"},
      {"smiles": "CNCCS(=O)(=O)O", "outcome": "inactive"},
      {"smiles": "N#C/C(=C1/SC[C@@H](c2ccc(Cl)cc2Cl)S1)n1ccnc1", "outcome": "inactive"},
      {"smiles": "CCCCC1C(=O)N(c2ccccc2)N(c2ccc(O)cc2)C1=O", "note": "(stereo not given)", "outcome": "inactive"},
      {"smiles": "COc1cc2c(cc1OC)CC(=O)N(CCCN(C)C[C@H]1Cc3cc(OC)c(OC)cc31)CC2", "outcome": "inactive"},
      {"smiles": "CCCCCCC", "outcome": "inactive"},
      {"smiles": "C=C1/C(=C\\C=C2/CCC[C@]3(C)[C@@H]([C@H](C)OCCC(C)(C)O)CC[C@@H]23)C[C@@H](O)C[C@@H]1O", "AC50": "9.97 µM (active)"},
      {"smiles": "CCCCCCCC/C=C\\CCCCCCCCN", "outcome": "inactive"},
      {"smiles": "NCCN1CCNC1=O", "outcome": "inactive"},
      {"smiles": "N[C@H]1C(O)O[C@H](CO)[C@@H](O)[C@@H]1O", "note": "(stereo not given in full)", "outcome": "inactive"},
      {"smiles": "O=C(O)c1cc(O)c(O)c(O)c1", "outcome": "inactive"},
      {"smiles": "C[C@@H]1C[C@H]2O[C@@]3(O[C@@H]2C(C)(C)O)[C@H](O)[C@@]2(C)[C@@H]4CC[C@H]5C(C)(C)[C@@H](O[C@@H]6OC[C@@H](O)[C@H](O)[C@H]6O)CC[C@@]56C[C@@]46CC[C@]2(C)[C@@H]13", "outcome": "inactive"},
      {"smiles": "COc1cc2c(cc1OC)C(=O)C(CC1CCN(Cc3ccccc3)CC1)C2", "note": "(stereo not given)", "outcome": "inactive"},
      {"smiles": "CS(=O)(=O)c1ccc([C@@H](O)[C@@H](CO)NC(=O)C(Cl)Cl)cc1", "outcome": "inactive"},
      {"smiles": "CC(=O)CC(=O)c1ccccc1", "outcome": "inactive"},
      {"smiles": "NC(=O)NC(=O)Cc1ccccc1", "outcome": "inactive"},
      {"smiles": "Cc1cnc(C(=O)NCCc2ccc(S(=O)(=O)NC(=O)NC3CCCCC3)cc2)cn1", "outcome": "inactive"},
      {"smiles": "CCOC(=O)C1=C[C@@H](OC(CC)CC)[C@H](NC(C)=O)[C@@H](N)C1", "outcome": "inactive"}
    ]}
  ]
}
